# PubChem BioAssay AID1345085 (National Center for Advancing Translational Sciences (NCATS), 2018)
# Results filed as inconclusive are left out. Calls of active or inactive are those of the source. Calls follow the shape of the dose curve; as a rule, active = well fitted cell-killing curve with a large enough effect; inconclusive = small, poorly fitted or top-dose-only effect, or effect the other way; inactive = no such curve, though single readings can be large or run the other way.
# Test system: CASKI
# Experiment: Confirmatory qHTS for gynecologic anti-cancer compounds from libraries of approved drugs and bioactive compounds; also: nearly all actives have a fitted effect of over 55% in size
# Settings: gynecologic cancer cell panel viability, ATPlite luminescence, 48 h; series mostly up to 57.6 µM; activity change, negative = viability loss: at the top concentration
# Procedure, shortened: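 Seeding 1,000 cells per well preceded overnight (16 h) attachment, after which 48 h drug treatment across 57.5 uM–0.977 nM (11 points) was applied. Remaining cellular ATP, detected by ATPlite luminescence, defined IC50.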
# % is scaled to controls: 0 for no effect and ±100 for the full control effect; potency is read from the fitted curve at half-maximal effect.
Compound,Potency,"activity change, negative = viability loss"
CC[C@@]1(O)C(=O)OCc2c1cc1n(c2=O)Cc2c-1nc1ccccc1c2/C=N/OC(C)(C)C,0.153 µM (active),–
CCC1C(=O)N(C)c2cnc(Nc3ccc(C(=O)NC4CCN(C)CC4)cc3OC)nc2N1C1CCCC1 (configuration not stated),6.85 µM (active),–
C[C@]12CCC(=O)C=C1[C@@H]1C[C@@H]1[C@H]1[C@@H]3[C@@H]4C[C@@H]4[C@@]4(CCC(=O)O4)[C@@]3(C)CC[C@@H]12,–,-4.75% (inactive)
COc1cccc2c1C(=O)c1c(O)c3c(c(O)c1C2=O)C[C@@](O)(C(=O)CO)C[C@@H]3O[C@H]1C[C@H](N)[C@H](O[C@@H]2CCCCO2)[C@H](C)O1,17.2 µM (active),–
COC(=O)c1ccc2c(C(=Nc3ccc(N(C)C(=O)CN4CCN(C)CC4)cc3)c3ccccc3)c(O)[nH]c2c1,–,-13.2% (inactive)
Cc1nc(NC(=O)N2CCCC2C(N)=O)sc1-c1ccnc(C(C)(C)C(F)(F)F)c1 (configuration not stated),7.69 µM (active),–
COc1cc2c(c(OC)c1OC)-c1ccc(OC)c(=O)cc1[C@@H](NC(C)=O)CC2,–,-4.77% [at 486 µM] (inactive)
CCOC(=O)C1=C(C)NC2=C(C(=O)CC(C)(C)C2)C1c1ccc(-c2ccccc2)cc1 (configuration not stated),–,-23.5% (inactive)
CCCCc1nc2cc(/C=C/C(=O)NO)ccc2n1CCN(CC)CC,4.85 µM (active),–
CC(=O)OC12COC1CC(O)C1(C)C(=O)C(O)C3=C(C)C(OC(=O)C(O)C(NC(=O)OC(C)(C)C)c4ccccc4)CC(O)(C(OC(=O)c4ccccc4)C21)C3(C)C (configuration not stated),–,9.99% (inactive)
COCCOc1ccc2c(c1)ncn2-c1ccc2cccc(N3CCC(N)CC3)c2n1,27.3 µM (active),–
Cc1csc(NC(=O)c2sc3nc4c(c(C(F)(F)F)c3c2N)CCC4)n1,5.44 µM (active),–
COc1cccc2c1C(=O)c1c(O)c3c(c(O)c1C2=O)C[C@@](O)(C(=O)CO)C[C@@H]3O[C@H]1C[C@H](N)[C@H](O)[C@H](C)O1,8.63 µM (active),–
O=C1N(c2ccccc2)c2ccccc2C1(Cc1ccncc1)Cc1ccncc1,–,8.36% (inactive)
CN(C)CCC(CSc1ccccc1)Nc1ccc(S(=O)(=O)NC(=O)c2ccc(N3CCN(Cc4ccccc4-c4ccc(Cl)cc4)CC3)cc2)cc1[N+](=O)[O-] (configuration not stated),3.85 µM (active),–
NCCOc1cc(C(=O)Nc2cc(OCCN)c3ccccc3n2)nc(C(=O)Nc2cc(OCCN)c3ccccc3n2)c1,30.6 µM (active),–

Compound,Potency,"activity change, negative = viability loss"
O=c1[nH]c(=O)n([C@H]2C[C@H](O)[C@@H](CO)O2)cc1Br,–,-12.3% (inactive)
CCc1c2c(nc3ccc(OC(=O)N4CCC(N5CCCCC5)CC4)cc13)-c1cc3c(c(=O)n1C2)COC(=O)[C@]3(O)CC,19.3 µM (active),–
CC[C@@]1(O)C(=O)OCc2c1cc1n(c2=O)Cc2cc3c(CN(C)C)c(O)ccc3nc2-1,1.09 µM (active),–
O=C(NOCC1CC1)c1ccc(F)c(F)c1Nc1ccc(I)cc1Cl,21.7 µM (active),–
COc1ccc(CCC(=O)c2c(O)cc(O[C@@H]3O[C@H](CO)[C@@H](O)[C@H](O)[C@H]3O[C@@H]3O[C@@H](C)[C@H](O)[C@@H](O)[C@H]3O)cc2O)cc1O,–,6.84% (inactive)
CCc1c2c(nc3ccc(O)cc13)-c1cc3c(c(=O)n1C2)COC(=O)[C@]3(O)CC,0.153 µM (active),–
O=C1Cc2cc(CCN3CCN(c4nsc5ccccc45)CC3)c(Cl)cc2N1,–,1.02% (inactive)
COc1cc(Nc2ncc(F)c(Nc3ccc4c(n3)N(COP(=O)(O)O)C(=O)C(C)(C)O4)n2)cc(OC)c1OC,5.44 µM (active),–
CC(C)C[C@H](NC(=O)[C@H](CCc1ccccc1)NC(=O)CN1CCOCC1)C(=O)N[C@@H](Cc1ccccc1)C(=O)N[C@@H](CC(C)C)C(=O)[C@@]1(C)CO1,9.68 µM (active),–
CC(=O)O[C@H]1C(=O)[C@@]2(C)[C@H]([C@H](OC(=O)c3ccccc3)[C@]3(O)C[C@H](OC(=O)[C@H](O)[C@@H](NC(=O)c4ccccc4)c4ccccc4)C(C)=C1C3(C)C)[C@]1(OC(C)=O)CO[C@@H]1C[C@@H]2O,–,-4.63% [at 10.7 µM] (inactive)
CCC(=O)N1CCN(c2ccc(-n3c(=O)ccc4cnc5ccc(-c6cnc7ccccc7c6)cc5c43)cc2C(F)(F)F)CC1,–,-25.9% [at 10.7 µM] (inactive)
CCCc1nn(C)c2c(=O)[nH]c(-c3cc(S(=O)(=O)N4CCN(C)CC4)ccc3OCC)nc12,–,20.6% (inactive)
COCCOc1nc(-c2ccc(Cl)c(Cl)c2)n(-c2ccc(NC(=O)CCl)cc2)n1,–,0.971% (inactive)
CN(NC(=O)CC(=O)NN(C)C(=S)c1ccccc1)C(=S)c1ccccc1,–,8.76% (inactive)
CCS(=O)(=O)N1CCN(c2ccc(Nc3ncc(C(N)=O)c(NC4CC4)n3)cc2)CC1,10.9 µM (active),–
CCC1C(=O)N(C)c2cnc(Nc3ccc(C(=O)NC4CCC(N5CCN(CC6CC6)CC5)CC4)cc3OC)nc2N1C(C)C (configuration not stated),6.11 µM (active),–
